Reference: the supplement of paper PMC3545927
Some of the results follow. How many sequences the whole screen found active is unknown.

Biological target: furin, P09958
Assay: furin cleavage Z-score vs untreated control; higher = more cleavage, active = 3.5 or more, inactive = 1 or less, 8 variable residues between constant flanks
Outline: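 The cleavage Z-score is the log read count relative to furin-free reactions, lowess-adjusted and scaled by median absolute deviation. Counts came from sequencing DNA released from bead-bound 8-mer peptide–cDNA fusions after digestion with purified furin for 7.5, 15 or 30 min.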
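Note: purified furin at 1:10 enzyme:substrate in 50 mM HEPES pH 7.5.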

furin, P09958, sequence (P09958 whole entry): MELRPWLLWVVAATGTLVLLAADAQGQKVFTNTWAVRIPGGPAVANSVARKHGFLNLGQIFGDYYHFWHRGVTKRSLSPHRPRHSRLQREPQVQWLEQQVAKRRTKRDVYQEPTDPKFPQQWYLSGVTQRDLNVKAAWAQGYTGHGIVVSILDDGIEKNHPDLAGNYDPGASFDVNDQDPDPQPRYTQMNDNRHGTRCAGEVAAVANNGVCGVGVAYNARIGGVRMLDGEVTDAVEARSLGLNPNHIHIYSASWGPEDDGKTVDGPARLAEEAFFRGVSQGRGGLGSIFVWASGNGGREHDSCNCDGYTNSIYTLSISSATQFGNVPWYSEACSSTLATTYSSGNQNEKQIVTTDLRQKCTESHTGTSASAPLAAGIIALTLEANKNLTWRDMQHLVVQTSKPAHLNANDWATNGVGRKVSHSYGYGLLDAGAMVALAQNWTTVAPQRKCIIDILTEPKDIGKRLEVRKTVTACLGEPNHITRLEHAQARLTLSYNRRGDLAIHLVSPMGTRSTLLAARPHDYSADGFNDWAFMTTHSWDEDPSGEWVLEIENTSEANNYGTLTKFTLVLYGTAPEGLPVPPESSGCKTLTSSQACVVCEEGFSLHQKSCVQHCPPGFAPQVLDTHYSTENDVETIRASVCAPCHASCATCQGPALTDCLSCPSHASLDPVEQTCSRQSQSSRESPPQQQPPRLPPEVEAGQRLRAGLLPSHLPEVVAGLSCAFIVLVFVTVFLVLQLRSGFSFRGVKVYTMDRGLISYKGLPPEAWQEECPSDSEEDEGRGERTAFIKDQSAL

CAYMSKAHGIAGNASASA [HC794]
furin cleavage Z-score (7.5 min): -0.614 (inactive) | furin cleavage Z-score (15 min): -0.299 (inactive) | furin cleavage Z-score (30 min): 0.089 (inactive)

CANYTIFKIRAGNASASA [HC472]
furin cleavage Z-score (7.5 min): -0.135 (inactive) | furin cleavage Z-score (15 min): 0.367 (inactive) | furin cleavage Z-score (30 min): -0.43 (inactive)

CAELPCHRPSAGNASASA [HC2325]
furin cleavage Z-score (7.5 min): 0.967 (inactive) | furin cleavage Z-score (15 min): -0.4 (inactive) | furin cleavage Z-score (30 min): 0.0984 (inactive)

CAEVPCHWPSAGNASASA [HC2368]
furin cleavage Z-score (7.5 min): -0.575 (inactive) | furin cleavage Z-score (15 min): -0.478 (inactive) | furin cleavage Z-score (30 min): 0.531 (inactive)

CAVVCCQMSYAGNASASA [HC119]
furin cleavage Z-score (7.5 min): -0.852 (inactive) | furin cleavage Z-score (15 min): -0.183 (inactive) | furin cleavage Z-score (30 min): 0.623 (inactive)

CADKNQVEGEAGNASASA [HC686]
furin cleavage Z-score (7.5 min): -0.934 (inactive) | furin cleavage Z-score (15 min): -0.739 (inactive) | furin cleavage Z-score (30 min): -1.82 (inactive)

CAAKLMPQLPAGNASASA [HC1159]
furin cleavage Z-score (7.5 min): 0.255 (inactive) | furin cleavage Z-score (15 min): -0.546 (inactive) | furin cleavage Z-score (30 min): 0.241 (inactive)

CALTLRMRRYAGNASASA [FS-1032]
furin cleavage Z-score (7.5 min): 9.91 (active) | furin cleavage Z-score (15 min): 10.2 (active) | furin cleavage Z-score (30 min): 11.2 (active)

CAMNSRKGRYAGNASASA [FS-1237]
furin cleavage Z-score (7.5 min): 1.23 | furin cleavage Z-score (15 min): 0.312 (inactive) | furin cleavage Z-score (30 min): 2.34

CALVRRRRRYAGNASASA [FS-462]
furin cleavage Z-score (7.5 min): 11 (active) | furin cleavage Z-score (15 min): 12.3 (active) | furin cleavage Z-score (30 min): 9.67 (active)

CALTLSPYYKAGNASASA [HC575]
furin cleavage Z-score (7.5 min): -0.934 (inactive) | furin cleavage Z-score (15 min): -0.768 (inactive) | furin cleavage Z-score (30 min): -0.313 (inactive)

CAAHDGAGKRAGNASASA [HC1557]
furin cleavage Z-score (7.5 min): -0.0785 (inactive) | furin cleavage Z-score (15 min): 0.342 (inactive) | furin cleavage Z-score (30 min): 0.362 (inactive)

CAVEMEECSQAGNASASA [HC1790]
furin cleavage Z-score (7.5 min): 0.132 (inactive) | furin cleavage Z-score (15 min): -1.38 (inactive) | furin cleavage Z-score (30 min): -1.19 (inactive)

CATTPCSGNWAGNASASA [HC1921]
furin cleavage Z-score (7.5 min): 0.659 (inactive) | furin cleavage Z-score (15 min): 0.815 (inactive) | furin cleavage Z-score (30 min): -0.795 (inactive)

CAPVGSQLPCAGNASASA [HC1238]
furin cleavage Z-score (7.5 min): 0.473 (inactive) | furin cleavage Z-score (15 min): -1.27 (inactive) | furin cleavage Z-score (30 min): 0.372 (inactive)

CAGVRATRKTAGNASASA [HC183]
furin cleavage Z-score (7.5 min): 0.267 (inactive) | furin cleavage Z-score (15 min): 0.577 (inactive) | furin cleavage Z-score (30 min): 0.344 (inactive)

CAIREVPCHRAGNASASA [HC2424]
furin cleavage Z-score (7.5 min): -0.0693 (inactive) | furin cleavage Z-score (15 min): 1.33 | furin cleavage Z-score (30 min): 2.41

CAVIQMYTNVAGNASASA [HC709]
furin cleavage Z-score (7.5 min): 0.334 (inactive) | furin cleavage Z-score (15 min): -0.0874 (inactive) | furin cleavage Z-score (30 min): -1.04 (inactive)

CARAKRRAIRAGNASASA [FS-2637]
furin cleavage Z-score (7.5 min): 10.3 (active) | furin cleavage Z-score (15 min): 11.4 (active) | furin cleavage Z-score (30 min): 9.08 (active)

CARAKRTTKRAGNASASA [FS-3241]
furin cleavage Z-score (7.5 min): 8.36 (active) | furin cleavage Z-score (15 min): 10.4 (active) | furin cleavage Z-score (30 min): 9.38 (active)

CARAKRPLMVAGNASASA [FS-2884]
furin cleavage Z-score (7.5 min): 0.123 (inactive) | furin cleavage Z-score (15 min): 1.97 | furin cleavage Z-score (30 min): -0.869 (inactive)

CARAYRSSMRAGNASASA [FS-2894]
furin cleavage Z-score (7.5 min): -1.12 (inactive) | furin cleavage Z-score (15 min): -1.44 (inactive) | furin cleavage Z-score (30 min): -1.22 (inactive)

CARAKRAFLPAGNASASA [FS-1991]
furin cleavage Z-score (7.5 min): 3.35 | furin cleavage Z-score (15 min): 4.79 (active) | furin cleavage Z-score (30 min): 6.29 (active)

CARAKRRWAPAGNASASA [FS-2638]
furin cleavage Z-score (7.5 min): 0.9 (inactive) | furin cleavage Z-score (15 min): 1.95 | furin cleavage Z-score (30 min): 0.773 (inactive)

CARAKREEKKAGNASASA [FS-2634]
furin cleavage Z-score (7.5 min): 3.98 (active) | furin cleavage Z-score (15 min): 2.96 | furin cleavage Z-score (30 min): 4.64 (active)

CAAATLGFGAAGNASASA [HC790]
furin cleavage Z-score (7.5 min): -0.962 (inactive) | furin cleavage Z-score (15 min): 1.23 | furin cleavage Z-score (30 min): 1.13

CARAKRRGGGAGNASASA [FS-2886]
furin cleavage Z-score (7.5 min): 0.374 (inactive) | furin cleavage Z-score (15 min): -1.9 (inactive) | furin cleavage Z-score (30 min): 0.196 (inactive)

CARAKRKVTRAGNASASA [FS-2636]
furin cleavage Z-score (7.5 min): 3.09 | furin cleavage Z-score (15 min): 4.94 (active) | furin cleavage Z-score (30 min): 4.17 (active)

CARDGRKVTVAGNASASA [FS-2902]
furin cleavage Z-score (7.5 min): -0.804 (inactive) | furin cleavage Z-score (15 min): -0.377 (inactive) | furin cleavage Z-score (30 min): -1.67 (inactive)
